Molecules are shown by their SMILES. This is part of a sample that, as a whole, favours compounds with a hit. Of some 83,000 tested, about 20% had one in any assay.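 The test compound was applied at a single concentration to cells in 96-well plates for 48 hours, and percent growth was recorded.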 Unmarked numbers belong to inactive results. Active and inactive are the calls of the source. How the source made its calls: active means growth percent below 10; inactive means the rest.

For eleven compounds, growth results are on record in PubChem BioAssay (NCI).

Test in all cases: NCI-60 one-dose screen, 48 h (100 = growth as untreated, 0 = no growth, -100 = all killed)
The subject of one experiment is HT29 colon. The settings on record: 10 µM unless noted.
The next experiment has as its system SNB-75 CNS. As to conditions: 10 µM unless noted.
The subject of a further experiment is SNB-19 CNS. The settings on record: 10 µM unless noted.
The subject of the next experiment is U251 CNS. As to conditions: 10 µM unless noted.
The test system of the next experiment is PC-3 prostate. The settings on record: 10 µM unless noted.
The subject of another experiment is SK-MEL-5 melanoma. The settings on record: 10 µM unless noted.
A further experiment relates to UACC-62 melanoma. As to conditions: 10 µM unless noted.
Another experiment has as its system LOX IMVI melanoma. The settings on record: 10 µM unless noted.
The next experiment relates to SK-MEL-28 melanoma. As to conditions: 10 µM.
The subject of the next experiment is SK-MEL-2 melanoma. The settings on record: 10 µM unless noted.
The subject of the next experiment is SN12C renal. As to conditions: 10 µM unless noted.
Another experiment has as its system UO-31 renal. As to conditions: 10 µM unless noted.
A further experiment has as its system TK-10 renal. As to conditions: 10 µM unless noted.
In a further experiment the test system is ACHN renal. As to conditions: 10 µM unless noted.
The next experiment has as its system CAKI-1 renal. The settings on record: 10 µM unless noted.
The next experiment has as its system A498 renal. The settings on record: 10 µM unless noted.
The test system of a further experiment is CCRF-CEM leukemia. As to conditions: 10 µM unless noted.
For the next experiment, the system named is MOLT-4 leukemia. The settings on record: 10 µM unless noted.
For another experiment, the system named is SR leukemia. As to conditions: 10 µM unless noted.

In the case of `Cc1ccc(S(=O)c2ccc([N+](=O)[O-])c3nonc23)cc1` (centres undefined), the growth was 93.8% in the experiment on HT29 colon; 112% in the experiment with SNB-75 CNS; 117% with SNB-19 CNS; 96.4% in the experiment on U251 CNS; 92.6% with PC-3 prostate; 100% in the experiment on SK-MEL-5 melanoma. The growth in the experiment on UACC-62 melanoma is 108%; in the experiment with LOX IMVI melanoma, 73.6%; with SK-MEL-28 melanoma it was 105%; in the experiment with SK-MEL-2 melanoma, 112%; in the experiment on SN12C renal it was 126%; in the experiment on UO-31 renal it was 97.9%. The growth with TK-10 renal is 72.3%; with ACHN renal it was 72.4%; in the experiment with CAKI-1 renal, 90.5%; in the experiment with A498 renal, 84.3%; in the experiment on CCRF-CEM leukemia, 1.61% (active); with MOLT-4 leukemia it was -3.44% (active). Further, the growth with SR leukemia is -8.16% (active).
On to `CCOc1ccccc1CN1CCc2nc3cc(C(C)(C)C)[nH]n3c(=O)c2C1`, for which the growth in the experiment with HT29 colon is 94.8%; in the experiment with SNB-75 CNS, 105%; in the experiment on SNB-19 CNS it was 94.8%; in the experiment with U251 CNS it was 104%; in the experiment on PC-3 prostate, 109%; with SK-MEL-5 melanoma, 101%. Besides, the growth with UACC-62 melanoma was 102%; with LOX IMVI melanoma it was 96.7%; with SK-MEL-28 melanoma, 112%; in the experiment on SK-MEL-2 melanoma it was 98.3%; in the experiment on SN12C renal, 104%; with UO-31 renal, 93.4%. Further, the growth is 97.6% in the experiment with TK-10 renal; 95.4% in the experiment on ACHN renal; 99.9% with CAKI-1 renal; 101% in the experiment on A498 renal; 91.8% in the experiment on CCRF-CEM leukemia; 94.7% with MOLT-4 leukemia. Besides, the growth in the experiment on SR leukemia is 88.5%.
`O=C(CSc1ccc2nnc(-c3cccc(F)c3)n2n1)Nc1ccc2c(c1)OCO2`: the growth was 99.6% with HT29 colon; -22.3% (active) in the experiment with SNB-75 CNS; 100% in the experiment on SNB-19 CNS; 70.3% in the experiment on U251 CNS; 40.1% in the experiment on PC-3 prostate; 86.1% with SK-MEL-5 melanoma. Moreover, the growth in the experiment on UACC-62 melanoma was 83.2%; in the experiment on LOX IMVI melanoma it was 61.1%; in the experiment with SK-MEL-28 melanoma, 79.7%; in the experiment with SK-MEL-2 melanoma, 92.6%; in the experiment with SN12C renal, 80.5%; with UO-31 renal it was 70.4%. Moreover, the growth with TK-10 renal was 112%; in the experiment on ACHN renal, 87.9%; with CAKI-1 renal, 84.1%; in the experiment on A498 renal, 104%; with CCRF-CEM leukemia it was 32.5%; in the experiment on MOLT-4 leukemia, 62.1%. In addition, the growth with SR leukemia is 56.3%.
For the compound `COc1ccc2sc(N(Cc3cccnc3)C(=O)c3ccc(C#N)cc3)nc2c1`, the growth is 23.4% in the experiment on HT29 colon; 74% in the experiment on SNB-75 CNS; 98.6% in the experiment with SNB-19 CNS; 67.4% in the experiment with U251 CNS; 78.2% in the experiment on PC-3 prostate; 80.9% in the experiment with SK-MEL-5 melanoma. In addition, the growth in the experiment with UACC-62 melanoma was 86.9%; in the experiment on LOX IMVI melanoma, 75.9%; in the experiment on SK-MEL-28 melanoma, 50.2%; with SK-MEL-2 melanoma it was 109%; in the experiment with SN12C renal it was 80%; with UO-31 renal it was 75.6%. Further, the growth was 96.6% in the experiment with TK-10 renal; 91.2% in the experiment on ACHN renal; 91.9% in the experiment with CAKI-1 renal; 89.6% in the experiment on A498 renal; 72.1% with CCRF-CEM leukemia; 57.8% in the experiment on MOLT-4 leukemia. Also, the growth in the experiment with SR leukemia is 66.4%.
As for `Cc1ccc(S(=O)(=O)c2c(COC(=O)c3cccc(C)c3)c(-c3ccccc3)nn2C)cc1`, the growth in the experiment on HT29 colon is -44.5% (active); in the experiment on SNB-75 CNS, 107%; with SNB-19 CNS, 24.6%; in the experiment with U251 CNS, -32.4% (active); with PC-3 prostate, 48.5%; in the experiment with SK-MEL-5 melanoma, 77.6%. In addition, the growth is 88.7% in the experiment with UACC-62 melanoma; -22.8% (active) with LOX IMVI melanoma; -68.4% (active) in the experiment with SK-MEL-28 melanoma; 27.2% with SK-MEL-2 melanoma; 89.1% in the experiment with SN12C renal; 103% in the experiment on UO-31 renal. Besides, the growth is 113% in the experiment on TK-10 renal; 91% with ACHN renal; 107% in the experiment on CAKI-1 renal; 123% in the experiment on A498 renal; -7.63% (active) with CCRF-CEM leukemia; -11.2% (active) in the experiment with MOLT-4 leukemia. Further, the growth in the experiment on SR leukemia is 1.41% (active).
As for `C1=CC2(C=C1)OC21CCC2(C=CC3(C2)OC3C2CCCCC2)CC1` (centres undefined), the growth is 110% with HT29 colon; 94.2% in the experiment on SNB-75 CNS; 104% in the experiment with SNB-19 CNS; 99.5% in the experiment with U251 CNS; 101% in the experiment on PC-3 prostate; 106% in the experiment on SK-MEL-5 melanoma. The growth in the experiment on UACC-62 melanoma is 99.7%; in the experiment on LOX IMVI melanoma, 92.5%; in the experiment on SK-MEL-28 melanoma it was 105%; in the experiment on SK-MEL-2 melanoma it was 104%; with SN12C renal it was 105%; in the experiment with UO-31 renal, 96.8%. The growth is 113% in the experiment on TK-10 renal; 104% in the experiment with ACHN renal; 93.6% in the experiment on CAKI-1 renal; 97.2% in the experiment on A498 renal; 97.1% in the experiment on CCRF-CEM leukemia; 95.6% with MOLT-4 leukemia. In the experiment on SR leukemia, the growth is 90.7%.
Turning to `CN(C)c1ccc(N=Cc2ccc(N3CCOCC3)cc2)cc1`, the growth was 84.2% in the experiment on HT29 colon; 81.3% in the experiment with SNB-75 CNS; 90.9% in the experiment with SNB-19 CNS; 46.6% in the experiment on U251 CNS; 54.1% with PC-3 prostate; 82% in the experiment on SK-MEL-5 melanoma. Besides, the growth in the experiment with UACC-62 melanoma is 84.8%; with LOX IMVI melanoma it was 74.3%; in the experiment with SK-MEL-28 melanoma it was 114%; with SK-MEL-2 melanoma, 67.2%; in the experiment on SN12C renal, 79%; in the experiment with UO-31 renal, 71.4%. The growth in the experiment with TK-10 renal was 116%; with ACHN renal, 88.8%; in the experiment on CAKI-1 renal, 86.6%; with A498 renal, 91.7%; with CCRF-CEM leukemia, 58.8%; with MOLT-4 leukemia, 65.2%. In the experiment on SR leukemia, the growth is 75.6%.
As for `Cc1ccc(F)cc1NC(=O)c1cc(Cl)ccc1Nc1ccccc1`, the growth was 17.8% in the experiment on HT29 colon; 53.6% in the experiment on SNB-75 CNS; 59.4% in the experiment with SNB-19 CNS; 42.5% with U251 CNS; 23.2% in the experiment with PC-3 prostate; 70.9% in the experiment with SK-MEL-5 melanoma. Further, the growth is 65.4% in the experiment on UACC-62 melanoma; 49.4% in the experiment with LOX IMVI melanoma; 89.6% in the experiment on SK-MEL-28 melanoma; 54.9% with SK-MEL-2 melanoma; 32.1% with SN12C renal; 23.7% in the experiment on UO-31 renal. Besides, the growth was 63% with TK-10 renal; 42.3% in the experiment on ACHN renal; 48.2% with CAKI-1 renal; 89.1% with A498 renal; 45.8% in the experiment with CCRF-CEM leukemia; 29% in the experiment on MOLT-4 leukemia. For the same compound, the growth with SR leukemia was 44.2%.
On to `CCOc1ccc2nc(C)cc(Nc3ccc(Br)cc3)c2c1`, for which the growth with HT29 colon is 77.8%; in the experiment on SNB-75 CNS it was 89.7%; in the experiment with SNB-19 CNS it was 101%; in the experiment on U251 CNS it was 98.1%; in the experiment on PC-3 prostate it was 86.7%; in the experiment on SK-MEL-5 melanoma, 97.1%. The growth is 103% in the experiment on UACC-62 melanoma; 106% in the experiment on LOX IMVI melanoma; 108% in the experiment with SK-MEL-28 melanoma; 109% with SK-MEL-2 melanoma; 98.5% with SN12C renal; 92.1% in the experiment with UO-31 renal. Also, the growth was 119% with TK-10 renal; 99.6% with ACHN renal; 97% in the experiment with CAKI-1 renal; 79.1% in the experiment with A498 renal; 90.3% with CCRF-CEM leukemia; 88.6% in the experiment with MOLT-4 leukemia. Besides, the growth in the experiment with SR leukemia was 86.4%.
In the case of `OC(CNC1CCCCC1)Cn1c2ccc(I)cc2c2cc(I)ccc21` (centres undefined), the growth in the experiment on HT29 colon was 95.7%; in the experiment with SNB-75 CNS, 50.4%; in the experiment with SNB-19 CNS it was 86%; with U251 CNS, 72.6%; in the experiment on PC-3 prostate it was 62.5%; in the experiment with SK-MEL-5 melanoma, 67.7%. The growth was 64.8% with UACC-62 melanoma; 77.4% with LOX IMVI melanoma; 81.3% with SK-MEL-28 melanoma; 97% in the experiment with SK-MEL-2 melanoma; 70.1% in the experiment with SN12C renal; 47.7% with UO-31 renal. The growth is 94.6% in the experiment with TK-10 renal; 75.4% in the experiment with ACHN renal; 63.9% in the experiment with CAKI-1 renal; 87.8% with A498 renal; 78.1% with CCRF-CEM leukemia; 68.2% in the experiment with MOLT-4 leukemia. Also, the growth with SR leukemia is 68.1%.
For `CCOC(=O)C1=CN(C)C=C(C(=O)OCC)C1c1cc(Br)c(OCC)c(OC)c1`, the growth is 7.46% (active) in the experiment with HT29 colon; 43.5% with SNB-75 CNS; 64.8% with SNB-19 CNS; 34.8% in the experiment on U251 CNS; 45.2% in the experiment with PC-3 prostate; 36.1% with SK-MEL-5 melanoma. The growth with UACC-62 melanoma was -48% (active); in the experiment on LOX IMVI melanoma it was 18.3%; with SK-MEL-28 melanoma, 18.8%; in the experiment with SK-MEL-2 melanoma, 72.3%; with SN12C renal, 56.5%; in the experiment on UO-31 renal, 16.3%. In addition, the growth is 43% with TK-10 renal; 54.6% with ACHN renal; 52.5% in the experiment on CAKI-1 renal; 59.1% in the experiment with A498 renal; 32.9% in the experiment with CCRF-CEM leukemia; 27.5% in the experiment with MOLT-4 leukemia. Besides, the growth with SR leukemia is -0.61% (active).
